In PubChem BioAssay (NCATS):
Inconclusive results are not listed. Entries that show only a call come without a potency. Activity calls are given as the source filed them. The call rests on the fitted dose curve; in most records, active means well fitted cell-killing curve with a large enough effect; inconclusive means small, poorly fitted or top-dose-only effect, or effect the other way; inactive means flat fitted curve, though single readings scatter.

What was measured:
Assay in all cases: Primary qHTS to identify gynecologic anti-cancer compounds using libraries of approved drugs and bioactive compounds (AID 1345084); further: nearly all actives have a fitted effect of over 55% in size
Conditions in all cases: Gynecologic cancer cell panel viability, ATPlite luminescence, 48 h; series mostly up to 57.5 µM
PA-1 = test system: PA-1
Summary of the method: (§1)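 Cells, 1,000 per well, were allowed to settle for 16 h at 37 C before compound addition. Five concentrations were tested for 48 h, and viability was read by ATPlite luminescence after 15 min at room temperature.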

Tov-21-G = test system: Tov-21-G
Summary of the method: as §1

Tov112D = test system: Tov112D
Summary of the method: as §1

SKOV3 = test system: SKOV3
Summary of the method: as §1
Potency means the concentration at half of the fitted maximal effect.

| Structure (SMILES) | Potency (PA-1) | Potency (Tov-21-G) | Potency (Tov112D) | Potency (SKOV3) |
| --- | --- | --- | --- | --- |
| COc1cc2nc(C3CC3)nc(N3CCN(c4ccccc4OC)CC3)c2cc1OC | inactive | inactive | inactive |  |
| O=C(Nc1cccnn1)N1CCN(c2nccc(-c3ccc(F)c(F)c3)n2)CC1 | inactive | inactive | inactive |  |
| CCC(C)CC(=O)OC1C(=O)C(CO)=CC(O)C1C(C)C (stereo not given) | 31.6 µM (active) | 25.1 µM (active) |  |  |
| N#Cc1ccc(COc2ccc(-c3cccc4nc(NC(=O)C5CC5)nn34)cc2)cn1 | inactive | inactive |  |  |
| C[C@H]1CO[C@@H]2Cn3cc(C(=O)NCc4ccc(F)cc4F)c(=O)c(O)c3C(=O)N12 | inactive |  | inactive | inactive |
| C=C(C)C(=O)O[C@H]1C[C@@](C)(O)C2(O)CCC(C)(/C=C3/OC(=O)C(COC)=C31)O2 (stereo not given in full) | 10 µM (active) | 10 µM (active) |  |  |
| O=c1cc(OCc2ccc(F)cc2)ccn1-c1ccc(OCCN2CCCC2)cc1 | inactive | inactive | inactive |  |
| CCOc1nc(NC(=O)Cc2cc(OC)ccc2OC)cc(N)c1C#N | inactive | inactive | inactive |  |
| C=C1C(=O)O[C@@H]2[C@H]1CC(=O)[C@H](C)[C@@](O)(C(=O)/C=C/C)[C@H]2OC(=O)C(C)CC (stereo not given in full) | 11.2 µM (active) | 12.6 µM (active) |  |  |
| C=C1C(=O)O[C@@H]2/C=C(\C)CC/C=C(/C=O)[C@H](OC)[C@@H](OC(=O)C(C)C)[C@@H]12 | inactive |  | inactive | inactive |
| COc1cc(-n2cnc3cc(-c4ccc(Cl)cc4)sc3c2=O)ccc1OCCN1CCCC1 | 22.4 µM (active) | inactive |  |  |
| C=CC(=O)N1CCC[C@@H](n2nc(-c3cccc(C(=O)Nc4ccc(C(C)C)c(C)c4)c3)c3c(N)ncnc32)C1 | inactive | 14.1 µM (active) |  |  |
| N#CC(CCCN1CCC(O)(c2ccc(Cl)cc2)CC1)(c1ccccc1)c1ccccc1 | inactive | inactive |  |  |
| CN(C)c1cccc(Oc2cnc(Nc3cccc(O)c3)nc2)c1 | inactive |  | inactive | inactive |
| CC1CCCC[C@H]2C(=O)C=C[C@H](O)[C@@H]2CC(=O)O1 (stereo not given in full) | 10 µM (active) |  | 14.1 µM (active) | 3.55 µM (active) |
| CC(C)C[C@@H](C(=O)N[C@@H](Cc1ccc(OCc2ccccc2)cc1)C(=O)NC(C)(C)C)N(C)Cc1ccc(C(C)(C)C)cc1 | inactive | inactive | inactive |  |
| C=C[C@@]1(C)C=C2C(=O)C(O)=C3[C@](C)(C(=O)O)CC[C@@H]4C[C@]34[C@]2(O)C(=O)C1 | 11.2 µM (active) | 11.2 µM (active) |  |  |
| C/C1=C\[C@@H](C)C[C@@H](C)[C@@H](Cc2cnco2)OC(=O)/C(C)=C/[C@@H](C)C[C@@H](C)[C@@H](Cc2cnco2)OC1=O | inactive | inactive |  |  |
| C[C@H](CN(C)C)Oc1nc(Nc2cc3cccc(Cl)c3cn2)cnc1C#N | inactive |  | inactive | 12.6 µM (active) |
| CCN1CCN(Cc2ccc(NC(=O)c3ccc(C)c(Oc4ncnc5[nH]c(C)cc45)c3)cc2C(F)(F)F)CC1 | 31.6 µM (active) | 11.2 µM (active) |  |  |
| Nc1nc(NC2CC2)cc(-c2cccc(Cl)c2Cl)n1 | 28.2 µM (active) |  | 12.6 µM (active) | 14.1 µM (active) |
| COc1cc(N2CCC(O)CC2)ccc1Nc1nc(Nc2ccccc2S(=O)(=O)C(C)C)c2[nH]cnc2n1 | inactive |  | inactive | inactive |

| Structure (SMILES) | Potency (PA-1) | Potency (Tov-21-G) | Potency (Tov112D) | Potency (SKOV3) |
| --- | --- | --- | --- | --- |
| C=C1C(=O)O[C@@H]2C[C@H](C)C3=CC(=O)[C@H](O)[C@@]3(C)C[C@H]12 | inactive | inactive | inactive |  |
| COc1cc(C#N)ccc1S(=O)(=O)Nc1ccc2c(c1)cc(C)c(=O)n2C | inactive | inactive | inactive |  |
| O=C(Nc1nnc(-c2ccc3c(c2)OCCO3)o1)C1CCCCC1 | inactive | inactive | inactive |  |
| CC(=O)Nc1cccc(Nc2ncnc(N3CCC(OCc4ccc(OC(F)(F)F)cc4)CC3)n2)c1C | inactive | inactive | inactive |  |
| CC(C)(F)CC(NC(c1ccc(-c2ccc(S(C)(=O)=O)cc2)cc1)C(F)(F)F)C(=O)NC1(C#N)CC1 (stereo not given) | inactive | inactive | inactive |  |
| CC(=O)OC(C)(C)/C=C/C(=O)[C@](C)(O)[C@H]1C(O)C[C@@]2(C)[C@@H]3CC=C4[C@@H](C=C(O[C@@H]5O[C@H](CO)[C@@H](O)[C@H](O)[C@H]5O)C(=O)C4(C)C)[C@]3(C)C(=O)C[C@]12C (stereo not given in full) | inactive | inactive | inactive |  |
| Nc1nc(O)c(C2=C3C(=Nc4ccccc43)C(=O)NCC2)[nH]1 | inactive | inactive | inactive |  |
| O=C(Nc1nc2ccc([N+](=O)[O-])cc2s1)C1CCCCC1 | inactive | inactive | inactive |  |
| O=C(c1c(F)ccc(NS(=O)(=O)N2CC[C@@H](F)C2)c1F)c1c[nH]c2ncc(-c3cnc(C4CC4)nc3)cc12 | inactive | 11.2 µM (active) | inactive |  |
| CCn1c(N)c(C(=O)NC)c(=O)c2ccc(C#CC(C)(O)COC)nc21 (stereo not given) | inactive | inactive | inactive |  |
| COC1CCN(c2cccc(-c3cc(NC(C)=O)nc(-n4nc(C)cc4C)n3)n2)CC1 | inactive | inactive | inactive |  |
| Cc1cccc(CC(=O)N2CCc3c2ccc(-c2cn(C)c4ncnc(N)c24)c3F)n1 | inactive | inactive | inactive |  |
| Cc1csc(N(C(=O)CSc2ccc(-c3ccccc3)nn2)C2CC2)n1 | inactive | inactive | inactive |  |
| Nc1nc2c(nc(Br)n2[C@@H]2O[C@@H]3COP(=O)(O)O[C@H]3[C@H]2O)c(=O)[nH]1 | inactive | inactive | inactive |  |
| CC(=O)CC(=O)Nc1ccc(Cl)c(C(F)(F)F)c1 | inactive | inactive | inactive |  |
| C/C(=C/C=C\C=C\Cc1cnco1)[C@@H](O)C(C)(C)C(N)=O | inactive | inactive | inactive |  |
| CCCn1ncc(CN2CCCC(C(=O)c3cccc(OC(C)C)c3)C2)c1C (stereo not given) | inactive | inactive | inactive |  |
| CNCCC(c1cccs1)c1ccc(O)c2ccccc12 (stereo not given) | inactive | inactive | inactive |  |
| CC1OC(=O)C[C@@H]2C(C(=O)O)=CO[C@@H](O[C@H]3O[C@H](CO)[C@@H](O)[C@H](O)[C@H]3O)[C@H]12 (stereo not given in full) | inactive | inactive | inactive |  |
| COc1ccc2cc3c(NC(=O)c4ccco4)nn(C)c3nc2c1 | inactive | inactive | inactive |  |
| COc1cc(F)c(C(C)C)cc1-c1ccc(C(F)(F)F)cc1CN1C(=O)OC(c2cc(C(F)(F)F)cc(C(F)(F)F)c2)C1C (stereo not given) | inactive | inactive | inactive |  |
| CC/C=C\CC1C(=O)C=CC1(CCCCC1CCC(=O)O1)OC(C)=O (stereo not given) | inactive | inactive | inactive |  |

| Structure (SMILES) | Potency (PA-1) | Potency (Tov-21-G) | Potency (Tov112D) | Potency (SKOV3) |
| --- | --- | --- | --- | --- |
| O=C(Nc1ccc(Cl)cc1)C1CCCN(C(=O)c2cccc(-c3ccco3)c2)C1 (stereo not given) | inactive | inactive | inactive |  |
| C[C@@H]1CC[C@@]23CC[C@]4(C)[C@@](C=CC5[C@@]6(C)CC[C@H](O)C(C)(C)C6CC[C@]54C)(OC2=O)C3[C@H]1C (stereo not given in full) | inactive | inactive | inactive |  |
| C[C@@H](NC(=O)[C@H](O)c1cc(F)cc(F)c1)C(=O)N[C@@H]1C(=O)N(C)c2ccccc2-c2ccccc21 | inactive | inactive | inactive |  |
| Cc1cc(Nc2nc(-c3ccccc3)nc3ccccc23)n[nH]1 | 10 µM (active) | 10 µM (active) | inactive |  |
| CCCCNc1ncc(-c2ccc(CN3CCOCC3)cn2)c(NC2CCC(O)CC2)n1 (stereo not given) | inactive | inactive | inactive |  |
| CC(C)(O)/C=C/C(=O)[C@](C)(O)[C@H]1[C@H](O)C[C@@]2(C)[C@@H]3CC=C4[C@@H](C[C@H](O[C@@H]5O[C@H](CO)[C@@H](O)[C@H](O)[C@H]5O)C(=O)C4(C)C)[C@]3(C)C(=O)C[C@]12C | inactive | inactive | inactive |  |
| COc1cc(/C=C2\CC[C@H]3COC[C@@H](c4cc(F)c(F)c(F)c4)N3C2=O)ccc1-n1cnc(C)c1 | inactive | inactive | inactive |  |
| CN(C)CCOC(C)(c1ccccc1)c1ccc(Cl)cc1 (stereo not given) | inactive | inactive | inactive |  |
| CC(C)(C[C@@](O)(Cc1cc2ccncc2[nH]1)C(F)(F)F)c1cc(F)ccc1O | inactive | inactive | inactive |  |
| Cc1cc(-c2nc(-c3ccc(OC(F)(F)F)cc3)no2)nn1Cc1ccnc(N2CCN(C3CC3)CC2)c1 | inactive | inactive | inactive |  |
| OC1(CN2CCC(COc3noc4cccc(O[C@@H]5CCOC5)c34)CC2)CCOCC1 | inactive | inactive | inactive |  |
| O=C(N[C@@H]1CCCc2c1cnn2-c1ccc(F)cc1F)c1ccccn1 | inactive | inactive | inactive |  |
| C=CC(=O)N1CCCN(c2cc(NCCC(=O)O)nc(-c3ccccn3)n2)CC1 | inactive | inactive | inactive |  |
| CCCCc1c(-c2ccc(OC)cc2)[nH]c2nccnc12 | inactive | inactive | inactive |  |
| CCc1ccc(-c2nc(CSCC(=O)NCCc3ccccc3)c(C)o2)cc1 | inactive | inactive | inactive |  |
| O=C(Nc1ccccc1)c1ccc(Nc2nnc(-c3ccc(O)cc3)c3ccccc23)cc1 | inactive | inactive | inactive |  |
| COC1CC(O[C@H]2CC[C@]3(C)C4CC[C@@]5(C)C(=O)[C@]4(CC[C@@H]3C2)CC[C@@H]5C2=CC(=O)OC2)OC(C)C1OC1OC(COC2OC(CO)C(O)C(O)C2O)C(O)C(O)C1O (stereo not given in full) | 3.16 µM (active) | 2.24 µM (active) | 1.12 µM (active) |  |
| COc1ccc2c(c1O[C@H]1CCNC1)CCC2 | inactive | inactive | inactive |  |
| CCc1cccc(CC)c1-n1c(C=C(C)C)c(C(=O)N2CCNCC2)cc(-c2nc(-c3ccc(C(F)(F)F)cc3)cs2)c1=O | inactive | inactive | inactive |  |
| CCc1cnc(N2CCC(c3nc(COc4ccc(-n5cnnn5)cc4)cs3)CC2)nc1 | inactive | inactive | inactive |  |
| CC(C)=C[C@@H]1[C@H](CO[C@@H]2O[C@H](CO)[C@@H](O)[C@H](O)[C@H]2O)C1(C)C | inactive | inactive | inactive |  |
